PubChem BioAssay (NCI)
About 83,000 compounds went through this panel and 20% of them were active in at least one assay; those are over-represented in the sample as a whole.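 48-hour exposure, single concentration, 96-well plates; percent growth endpoint where 0 means no net growth. Active: below 10.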 Values without a mark were called inactive. The source made the active and inactive calls.

How the values were obtained:
Assay in all cases: NCI-60 one-dose screen, 48 h (100 = growth as untreated, 0 = no growth, -100 = all killed)
Settings in all cases: 10 µM unless noted
SK-MEL-2 melanoma = tested on: SK-MEL-2 melanoma
EKVX NSCLC = tested on: EKVX NSCLC
SN12C renal = tested on: SN12C renal
UO-31 renal = tested on: UO-31 renal
TK-10 renal = tested on: TK-10 renal
ACHN renal = tested on: ACHN renal
CAKI-1 renal = tested on: CAKI-1 renal
A498 renal = tested on: A498 renal
CCRF-CEM leukemia = tested on: CCRF-CEM leukemia
MOLT-4 leukemia = tested on: MOLT-4 leukemia

Row | SMILES | growth (SK-MEL-2 melanoma) | growth (EKVX NSCLC) | growth (SN12C renal) | growth (UO-31 renal) | growth (TK-10 renal) | growth (ACHN renal) | growth (CAKI-1 renal) | growth (A498 renal) | growth (CCRF-CEM leukemia) | growth (MOLT-4 leukemia)
1 | CCOC(=O)c1cc2oc(/C=C/c3cc(=O)c4cc(Cl)ccc4o3)cc2[nH]1 | 82.1% | 89.7% | 62.4% | 81.8% | 113% | 97.8% | 79% | 115% | 105% | 88.9%
2 | CC(=O)Nc1ccc(C(=O)COc2cccc(/C=C3\CCc4ccccc4C3=O)c2)cc1 | 51.2% | 80.3% | 99.5% | 5.8% (active) | 103% | 92.1% | 254% | 92.7% | 11.6% | 38%
3 | COc1ccc2c(c1)c(CC(=O)[Se]C)c(C)n2C(=O)c1ccc(Cl)cc1 | 12.4% | -26.7% (active) | -4.23% (active) | 14.7% | -58.4% (active) | 10.4% | -35.1% (active) | – | 13% | 6.33% (active)
4 | Cc1cccc2nnc(-c3ccccc3)n12 | 99.1% | 103% | 93.7% | 85.1% | 98.1% | 105% | 105% | 96% | 99.3% | 93.2%
5 | Cc1cc(=O)[nH]c(/C(=N/Nc2ccccc2)C(=O)c2ccc(Cl)cc2)n1 | 102% | 103% | 93.2% | 116% | 65.5% | 111% | 104% | 84% | 66% | 39.8%
6 | CCN1CCN(c2nc(NNC(=O)Cc3ccccc3)nc(N3CCN(C(c4ccccc4)c4ccccc4)CC3)n2)CC1 | 37.6% | 75.7% | 77.9% | 61.7% | 89.1% | 86.4% | 39.5% | – | 42.6% | 38.5%
7 | Cc1ccccc1NC(=O)NC(CC(N)=O)c1ccc2c(c1)nc(-c1cccc(Oc3ccc(C(C)(C)C)cc3)c1)n2CCCN1CCCCC1C (centres undefined) | 51.8% | 79.2% | 59.1% | 88.6% | 31.1% | 74.4% | 92.6% | 69.4% | 1.56% (active) | -10.6% (active)
8 | ICCC(c1ccccc1)(c1ccccc1)c1ccccc1 | 48.7% | 88.4% | 69.7% | 49.6% | 73.5% | 68.9% | 74.9% | 51.7% | 31.6% | 39.4%
9 | CC(=O)Nc1cc(C(c2ccccc2)c2ccccc2)cc(C(c2ccccc2)c2ccccc2)c1C | 27% | 61.4% | 69.7% | 49.3% | 84.3% | 51.1% | 49.2% | – | 34.1% | 8.92% (active)
10 | Clc1ccc(C2c3ccccc3-c3nccn32)c(Cl)c1 (centres undefined) | 80.7% | 60% | 85.4% | 80.1% | 81.3% | 89.7% | -12% (active) | 90.3% | – | 65.6%
11 | NC(=O)NS(=O)(=O)c1ccc(N2N=C(C(F)(F)F)CC2c2cc(C(F)(F)F)cc(C(F)(F)F)c2)cc1 (centres undefined) | 11.2% | 58.5% | 83.5% | 49.6% | 85.6% | 80.7% | 78.9% | 70.1% | 37.4% | 43.2%
12 | Cc1c2oc3c(C)ccc(C(=O)OC(C)C4NC(=O)C(C(C)C)N(C)C(=O)CN(C)C(=O)C5CCCN5C(=O)C(C(C)C)NC4=O)c3nc-2c(C(=O)OC(C)C2NC(=O)C(C(C)C)N(C)C(=O)CN(C)C(=O)C3CCCN3C(=O)C(C(C)C)NC2=O)c(N)c1=O (centres undefined) | -64.8% (active) | 5.92% (active) | 7.77% (active) | -8.49% (active) | -7.83% (active) | 1.27% (active) | 3.24% (active) | – | 18.4% | –
13 | CN(C)c1ncnc2c1ncn2C1CCCCO1 (centres undefined) | 102% | 102% | 93.8% | 73.2% | 101% | 104% | 102% | – | 94.9% | 95.1%
14 | N/C(=N\c1nc2ccccc2s1)NC(=O)Nc1ccccc1Cl | 18.8% | 41.2% | 42.2% | 54.2% | 69.4% | 42.2% | 32.7% | – | 12.9% | 13.9%
15 | O=[N+]([O-])c1ccc2[nH]cc(-c3c4ccccc4cc4[nH]c5ccc([N+](=O)[O-])cc5c34)c2c1 | 2.23% (active) | 39.4% | 36.7% | 13.2% | 58.7% | 15.4% | 25.3% | – | 7.25% (active) | 6.8% (active)
16 | CCN(CC)CCSc1ncnc2c1cnn2-c1ccc(S(N)(=O)=O)cc1 | 96.5% | 86.8% | 89.5% | 87.7% | 103% | 92.2% | 7.74% (active) | 92% | 88.4% | 85.6%
17 | COc1cc(/C=N/NC(=O)c2ccc(C(F)(F)F)nc2Nc2ccc(Cl)cc2C)ccc1O | 18.8% | 38.4% | 68.6% | 0.291% (active) | 49.7% | 33.4% | 39.6% | – | 12.6% | -23.6% (active)
18 | N#Cc1ccc(-c2csc(Nc3ccc4nc5n(c(=O)c4c3)CCC5)n2)cc1 | 95.4% | 99% | 104% | 100% | 110% | 108% | 102% | – | 51.8% | 92.8%
19 | COc1ccc(OC)c(CCn2cncc2-c2c[nH]c3cc(Br)ccc23)c1 | 7.7% (active) | 35.3% | 49.5% | 39.5% | 45.9% | 58.3% | 35.5% | – | 36.8% | 16.2%
20 | N#Cc1c(-c2ccccc2)cc(-c2ccccc2)n(CC(=O)O)c1=O | 28% | 81.4% | 70% | 68.9% | 84.2% | 76.1% | 47.3% | – | 56.3% | 63.8%
21 | O=C1Nc2ccc(Cl)cc2[C@@](C#CC2CC2)(C(F)(F)F)O1 | 95.5% | 112% | 85.8% | 116% | 106% | 88.6% | 91.4% | 106% | 87.4% | 74.1%
22 | N/C(=N\C(N)=N\c1nc2ccccc2s1)c1ccnc(Cl)c1 | 29% | 51.3% | 57.6% | 56.5% | 75.7% | 47.8% | 21.6% | – | 19.2% | 33.6%
23 | CC(NC(=O)Oc1cccc2ccccc12)c1ccccc1 (centres undefined) | 107% | 107% | 97.4% | 61.1% | 105% | 98.9% | 121% | 106% | 72% | 68.9%
24 | COc1ccc(CNC(=O)c2c(C)n([O-])c3ccccc3[n+]2=O)cc1 | 95.8% | 83.8% | 101% | 32.9% | 120% | 109% | 112% | 96.1% | 98.4% | 93.4%
25 | CC(=O)[C@H]1CC[C@H]2[C@@H]3C[C@H](C)C4=CC(=O)CC[C@]4(C)[C@H]3C(=O)C[C@]12C | 98.9% | 114% | 94.5% | 87% | 104% | 95.8% | 94.8% | 74% | 104% | 92.3%
26 | O=C(c1ccccc1)c1ccc(Oc2ccc([N+](=O)[O-])cc2[N+](=O)[O-])cc1 | 34.9% | 99.6% | 71.6% | 48.7% | 83.4% | 50.4% | 27.3% | – | 27.4% | 78.3%
27 | Cc1ccc(C(NC(=O)c2ccccc2)c2ccc3cccnc3c2O)cc1 (centres undefined) | 18.5% | 17.3% | 14.1% | -3.13% (active) | 16% | 8.26% (active) | 9.05% (active) | 24.9% | 5.39% (active) | 8.31% (active)
28 | CC1CN(/N=C/c2ccc([N+](=O)[O-])o2)C(=N)O1 (centres undefined) | 123% | 104% | 91% | 73.9% | 105% | 92.9% | 96.4% | – | 112% | 107%
